Test results reported in the supplement of paper PMC10849652.
Targets with a hit are over-represented here; the source holds about 8,800 in all. About 0.5% of all pairs of compound and target were hits. Values without a mark were called inactive.

Columns and labels:
Assay in all cases: log2 fold change, soluble protein after heating vs DMSO (PISA); higher = thermal stabilisation; K562 lysate, 10 uM; active = over 0.2 and 3.5 SD of the protein, either way, in both replicates (recomputed)
alvocidib = compound: CN1CC[C@H](c2c(O)cc(O)c3c(=O)cc(-c4ccccc4Cl)oc23)[C@H](O)C1 [alvocidib]
Outline: (§1)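 Log-two fold change in thermal stability relative to solvent controls is reported from duplicates. For each sample, crude K562 extract from dounce-homogenised pellets in PBS pH 7.4 with 1 mM MgCl2, at 1 mg/mL protein, was treated with 10 μM compound for 30 min. Aliquots heated for 3 min across 48°C-58°C were pooled, brought to 0.5% NP-40 at 4°C and cleared at 21,000xg for 90 min. The supernatant was quantified by TMTpro 16plex LC-MS/MS with channel sums equalised.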

Tubastatin A = compound: CN1CCc2c(c3ccccc3n2Cc2ccc(C(=O)NO)cc2)C1 [Tubastatin A]
Outline: as §1

[1] = compound: CNC(=O)C1=CC=CC=C1NC2=NC(=NC=C2Cl)NC3=C(C=C(C=C3)N4CCOCC4)OC
Outline: as §1

defactinib = compound: CNC(=O)c1ccc(Nc2ncc(C(F)(F)F)c(NCc3nccnc3N(C)S(C)(=O)=O)n2)cc1 [defactinib]
Outline: as §1

[2] = compound: CNc1nc(-c2ccc3c(N)n[nH]c3c2)cc(N2C[C@@H](C(=O)NC3CCCCC3)CC[C@H]2C)n1
Outline: as §1

encorafenib = compound: COC(=O)N[C@@H](C)CNc1nccc(-c2cn(C(C)C)nc2-c2cc(Cl)cc(NS(C)(=O)=O)c2F)n1 [encorafenib]
Outline: as §1

[3] = compound: COC(=O)[C@H](CCSC)NC(=O)C1=C(C=C(C=C1)NC[C@H](CS)N)C2=CC=CC=C2
Outline: as §1

alisertib = compound: COc1cc(Nc2ncc3c(n2)-c2ccc(Cl)cc2C(c2c(F)cccc2OC)=NC3)ccc1C(=O)O [alisertib]
Outline: as §1

[4] = compound: COc1cc2nc(-c3cc(F)ccc3O)nc(N[C@@H]3CNC[C@H]3C(C)(C)O)c2cc1OC
Outline: as §1

gefitinib = compound: COc1cc2ncnc(Nc3ccc(F)c(Cl)c3)c2cc1OCCCN1CCOCC1 [gefitinib]
Outline: as §1

Chain of MTHFD1, A0A384N5Y3 (A0A384N5Y3 whole entry, looked up): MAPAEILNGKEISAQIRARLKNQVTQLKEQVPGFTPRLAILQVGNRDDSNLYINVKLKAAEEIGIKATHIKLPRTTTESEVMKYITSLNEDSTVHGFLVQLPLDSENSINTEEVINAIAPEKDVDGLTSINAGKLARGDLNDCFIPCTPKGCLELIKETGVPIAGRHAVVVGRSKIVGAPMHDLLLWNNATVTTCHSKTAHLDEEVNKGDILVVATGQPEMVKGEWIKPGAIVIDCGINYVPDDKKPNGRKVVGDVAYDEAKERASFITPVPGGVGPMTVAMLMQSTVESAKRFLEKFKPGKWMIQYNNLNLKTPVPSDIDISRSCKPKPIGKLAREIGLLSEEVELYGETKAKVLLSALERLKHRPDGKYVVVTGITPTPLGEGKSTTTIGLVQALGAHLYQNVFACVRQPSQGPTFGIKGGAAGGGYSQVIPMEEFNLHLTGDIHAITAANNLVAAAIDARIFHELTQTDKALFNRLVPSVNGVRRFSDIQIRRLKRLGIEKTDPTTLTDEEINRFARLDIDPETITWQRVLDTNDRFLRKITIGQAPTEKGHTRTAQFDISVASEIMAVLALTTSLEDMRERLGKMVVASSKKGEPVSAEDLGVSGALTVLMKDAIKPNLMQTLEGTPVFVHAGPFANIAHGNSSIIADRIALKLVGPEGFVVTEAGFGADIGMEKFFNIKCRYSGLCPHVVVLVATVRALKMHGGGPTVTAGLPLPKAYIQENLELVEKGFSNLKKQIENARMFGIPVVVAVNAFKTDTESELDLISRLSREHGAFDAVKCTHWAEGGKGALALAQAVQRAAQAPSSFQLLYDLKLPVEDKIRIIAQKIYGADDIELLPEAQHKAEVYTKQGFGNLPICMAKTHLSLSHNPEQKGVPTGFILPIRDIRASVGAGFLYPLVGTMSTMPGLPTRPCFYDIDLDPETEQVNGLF
Chain of UniProt P43246 (P43246 whole entry, looked up): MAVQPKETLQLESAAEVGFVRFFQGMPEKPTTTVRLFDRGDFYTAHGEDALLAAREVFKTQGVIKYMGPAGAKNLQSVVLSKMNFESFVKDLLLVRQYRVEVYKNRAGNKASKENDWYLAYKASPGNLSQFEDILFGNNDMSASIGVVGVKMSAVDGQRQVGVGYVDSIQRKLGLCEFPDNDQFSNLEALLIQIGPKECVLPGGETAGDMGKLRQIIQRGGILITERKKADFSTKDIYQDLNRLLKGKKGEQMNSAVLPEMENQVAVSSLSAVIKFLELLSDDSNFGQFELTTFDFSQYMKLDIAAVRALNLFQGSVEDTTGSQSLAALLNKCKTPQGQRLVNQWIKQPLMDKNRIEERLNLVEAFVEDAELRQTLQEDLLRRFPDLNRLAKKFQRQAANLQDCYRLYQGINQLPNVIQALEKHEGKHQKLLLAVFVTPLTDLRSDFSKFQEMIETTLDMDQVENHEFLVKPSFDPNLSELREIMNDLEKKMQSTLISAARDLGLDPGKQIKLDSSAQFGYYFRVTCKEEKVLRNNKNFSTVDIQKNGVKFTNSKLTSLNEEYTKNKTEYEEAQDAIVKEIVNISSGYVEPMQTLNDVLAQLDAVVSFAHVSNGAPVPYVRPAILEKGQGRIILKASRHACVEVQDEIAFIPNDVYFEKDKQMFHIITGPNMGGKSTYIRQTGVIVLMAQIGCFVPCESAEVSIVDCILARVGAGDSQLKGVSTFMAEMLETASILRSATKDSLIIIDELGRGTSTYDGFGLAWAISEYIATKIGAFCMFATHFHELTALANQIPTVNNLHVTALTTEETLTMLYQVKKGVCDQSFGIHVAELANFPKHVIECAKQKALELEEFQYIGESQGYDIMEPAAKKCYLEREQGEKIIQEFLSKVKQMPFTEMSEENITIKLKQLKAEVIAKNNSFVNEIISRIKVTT
Chain of UniProt Q9H3P2 (Q9H3P2 whole entry, looked up): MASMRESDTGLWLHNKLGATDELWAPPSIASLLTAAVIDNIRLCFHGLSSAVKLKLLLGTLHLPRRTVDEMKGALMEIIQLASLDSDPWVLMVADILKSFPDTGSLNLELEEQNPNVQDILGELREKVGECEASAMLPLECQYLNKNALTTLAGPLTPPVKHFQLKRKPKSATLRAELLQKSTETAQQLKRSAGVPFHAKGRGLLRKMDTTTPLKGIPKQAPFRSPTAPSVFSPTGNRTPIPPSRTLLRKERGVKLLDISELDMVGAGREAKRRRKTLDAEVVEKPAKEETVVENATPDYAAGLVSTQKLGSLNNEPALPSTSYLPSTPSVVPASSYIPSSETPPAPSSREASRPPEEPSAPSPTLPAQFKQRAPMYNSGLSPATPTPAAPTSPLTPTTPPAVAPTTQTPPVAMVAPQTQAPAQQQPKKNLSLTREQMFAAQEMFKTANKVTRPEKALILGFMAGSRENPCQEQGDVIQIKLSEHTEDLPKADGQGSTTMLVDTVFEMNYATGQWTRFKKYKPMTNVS
Chain of UniProt Q8NCF5 (Q8NCF5 whole entry, looked up): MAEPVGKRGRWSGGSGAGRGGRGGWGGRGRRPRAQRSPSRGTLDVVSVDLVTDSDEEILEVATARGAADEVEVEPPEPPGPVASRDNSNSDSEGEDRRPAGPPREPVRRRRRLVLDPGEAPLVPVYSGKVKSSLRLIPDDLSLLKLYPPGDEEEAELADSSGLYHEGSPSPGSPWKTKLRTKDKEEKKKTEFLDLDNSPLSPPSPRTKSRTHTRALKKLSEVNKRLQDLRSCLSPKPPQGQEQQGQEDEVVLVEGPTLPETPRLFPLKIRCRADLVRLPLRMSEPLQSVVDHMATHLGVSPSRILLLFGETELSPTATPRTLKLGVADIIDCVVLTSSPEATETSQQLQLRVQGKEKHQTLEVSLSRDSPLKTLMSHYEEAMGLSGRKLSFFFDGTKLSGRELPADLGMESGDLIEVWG
Chain of UniProt Q9BTX1 (Q9BTX1 whole entry, looked up): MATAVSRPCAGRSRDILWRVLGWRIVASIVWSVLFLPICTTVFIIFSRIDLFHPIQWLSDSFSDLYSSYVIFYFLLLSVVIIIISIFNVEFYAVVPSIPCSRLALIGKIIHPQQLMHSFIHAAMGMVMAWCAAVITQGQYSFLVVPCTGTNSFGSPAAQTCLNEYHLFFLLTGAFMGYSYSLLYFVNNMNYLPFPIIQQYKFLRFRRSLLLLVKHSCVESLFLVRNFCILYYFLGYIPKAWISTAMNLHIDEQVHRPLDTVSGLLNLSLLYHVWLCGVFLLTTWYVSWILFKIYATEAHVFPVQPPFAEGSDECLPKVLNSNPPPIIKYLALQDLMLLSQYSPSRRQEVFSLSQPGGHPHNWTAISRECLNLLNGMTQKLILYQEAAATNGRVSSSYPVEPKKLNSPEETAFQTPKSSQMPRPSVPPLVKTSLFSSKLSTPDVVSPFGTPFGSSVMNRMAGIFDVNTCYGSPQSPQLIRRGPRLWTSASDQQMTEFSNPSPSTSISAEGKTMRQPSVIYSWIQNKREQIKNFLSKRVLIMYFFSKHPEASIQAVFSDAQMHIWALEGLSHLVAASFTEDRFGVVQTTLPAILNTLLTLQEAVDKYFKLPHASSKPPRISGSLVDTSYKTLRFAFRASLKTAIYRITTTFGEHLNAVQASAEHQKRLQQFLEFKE
Chain of UniProt Q9BYG3 (Q9BYG3 whole entry, looked up): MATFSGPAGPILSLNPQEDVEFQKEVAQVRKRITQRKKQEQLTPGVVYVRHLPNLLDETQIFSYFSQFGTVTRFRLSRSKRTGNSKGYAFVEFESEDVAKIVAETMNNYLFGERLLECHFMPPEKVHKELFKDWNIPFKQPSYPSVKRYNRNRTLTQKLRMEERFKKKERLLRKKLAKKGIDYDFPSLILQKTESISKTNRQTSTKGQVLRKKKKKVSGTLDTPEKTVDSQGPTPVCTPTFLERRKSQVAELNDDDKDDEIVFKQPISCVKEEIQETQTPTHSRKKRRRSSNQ
Chain of UniProt P00480 (P00480 whole entry, looked up): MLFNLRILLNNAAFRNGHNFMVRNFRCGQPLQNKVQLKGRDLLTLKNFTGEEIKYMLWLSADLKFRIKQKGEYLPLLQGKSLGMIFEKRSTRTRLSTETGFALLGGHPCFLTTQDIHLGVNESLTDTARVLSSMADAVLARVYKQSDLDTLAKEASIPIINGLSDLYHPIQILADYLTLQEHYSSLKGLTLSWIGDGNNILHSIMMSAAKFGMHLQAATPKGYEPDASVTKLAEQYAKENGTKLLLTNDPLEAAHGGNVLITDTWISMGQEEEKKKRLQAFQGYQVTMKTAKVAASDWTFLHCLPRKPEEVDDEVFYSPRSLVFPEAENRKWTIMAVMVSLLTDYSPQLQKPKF
Chain of UniProt P18440 (P18440 whole entry, looked up): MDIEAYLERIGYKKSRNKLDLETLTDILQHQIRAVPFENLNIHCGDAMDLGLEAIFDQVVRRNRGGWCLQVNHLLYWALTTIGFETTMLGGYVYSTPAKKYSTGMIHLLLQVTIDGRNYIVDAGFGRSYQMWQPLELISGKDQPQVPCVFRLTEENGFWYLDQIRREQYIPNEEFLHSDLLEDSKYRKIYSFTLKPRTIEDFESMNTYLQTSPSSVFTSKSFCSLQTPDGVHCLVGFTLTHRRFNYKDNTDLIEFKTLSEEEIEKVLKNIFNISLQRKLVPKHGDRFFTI
Chain of UniProt Q9BPZ3 (Q9BPZ3 whole entry, looked up): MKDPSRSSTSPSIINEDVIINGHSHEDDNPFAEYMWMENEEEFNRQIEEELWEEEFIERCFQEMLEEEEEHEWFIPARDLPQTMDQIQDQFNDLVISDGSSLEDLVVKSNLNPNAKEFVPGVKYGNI
Chain of UniProt Q15102 (Q15102 whole entry, looked up): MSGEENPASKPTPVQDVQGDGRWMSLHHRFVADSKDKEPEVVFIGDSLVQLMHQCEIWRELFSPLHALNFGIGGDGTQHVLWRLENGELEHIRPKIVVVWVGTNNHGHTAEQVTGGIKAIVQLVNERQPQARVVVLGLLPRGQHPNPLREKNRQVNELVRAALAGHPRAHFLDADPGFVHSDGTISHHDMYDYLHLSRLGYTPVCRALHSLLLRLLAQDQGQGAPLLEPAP
Chain of UniProt Q5JRK9 (Q5JRK9 whole entry, looked up): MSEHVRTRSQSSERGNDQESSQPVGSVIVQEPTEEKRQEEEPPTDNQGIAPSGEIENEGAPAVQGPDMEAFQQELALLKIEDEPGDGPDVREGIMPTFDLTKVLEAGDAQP

Target | log2 fold change (alvocidib) | log2 fold change (Tubastatin A) | log2 fold change [1] | log2 fold change (defactinib) | log2 fold change [2] | log2 fold change (encorafenib) | log2 fold change [3] | log2 fold change (alisertib) | log2 fold change [4] | log2 fold change (gefitinib)
ORC3 isoform 2 (UniProt Q9UBD5) | 0.006 | -0.155 | 0.007 | 0.022 | 0.035 | 0.02 | 0.15 | 0.001 | -0.009 | -0.019
NTPCR (UniProt Q9BSD7) | 0.007 | -0.163 | 0.055 | 0.009 | 0.027 | 0.005 | -0.007 | 0.007 | 0.058 | -0.057
MRPL51 (UniProt Q4U2R6) | -0.039 | -0.018 | 0.016 | 0.198 | -0.002 | 0.088 | -0.208 | -0.005 | -0.005 | -0.044
MSH2 (UniProt P43246) | 0.026 | -0.105 | -0.017 | 0.023 | 0.007 | 0.011 | 0.061 | -0.011 | -0.002 | -0.007
NFKBIE (UniProt O00221) | -0.068 | 0.029 | 0.055 | 0.054 | 0.013 | 0.038 | -0.14 | 0.047 | -0.03 | 0.014
MT-ND1 (UniProt P03886) | -0.149 | -0.037 | 0.043 | 0.081 | 0.014 | 0.046 | -0.051 | 0.032 | -0.073 | 0.087
MRPS31 (UniProt Q92665) | -0.023 | 0.002 | -0.029 | 0.024 | 0.018 | 0.006 | -0.02 | 0.007 | -0.017 | -0.014
MYO1D (UniProt O94832) | 0.026 | -0.091 | -0.006 | 0.048 | -0.008 | 0.058 | -0.012 | -0.019 | 0.012 | -0.016
NBEAL2 (UniProt Q6ZNJ1) | 0.031 | -0.141 | -0.005 | 0.022 | 0.033 | 0.003 | -0.029 | -0.053 | -0.009 | 0.01
MTA1 (UniProt Q13330) | 0.007 | -0.045 | 0.013 | 0.008 | -0.01 | -0.005 | 0.098 | -0.026 | 0.023 | -0.023
PARP14 (UniProt Q460N5) | 0.009 | -0.238 | -0.15 | -0.007 | -0.09 | 0.021 | 0.082 | -0.127 | 0 | -0.014
OTUD7B (UniProt Q6GQQ9) | -0.052 | -0.099 | 0.005 | 0.022 | -0.011 | 0.042 | 0.049 | -0.006 | -0.031 | 0.062
PAFAH1B3 (UniProt Q15102) | 0.005 | -0.067 | 0.019 | 0.065 | -0.017 | -0.016 | 0.212 (active) | 0.058 | -0.022 | -0.02
PAGE2B (UniProt Q5JRK9) | 0.059 | 0.175 | 0.097 | 0.253 | 0.072 | 0.089 | -0.001 | 0.053 | -0.091 | -0.051
NAT1 (UniProt P18440) | 0.038 | -0.087 | -0.025 | 0.05 | -0.046 | -0.02 | 0.006 | 0.035 | 0.039 | 0.031
NCOR2 (UniProt C9J0Q5) | 0.024 | -0.035 | -0.013 | 0.045 | -0.001 | -0.002 | 0.006 | 0.036 | 0.017 | 0.049
NTMT1 (UniProt Q9BV86) | 0.047 | -0.175 | 0.018 | 0.065 | 0.023 | -0.006 | 0.166 | -0.007 | -0.016 | 0.057

Target | log2 fold change (alvocidib) | log2 fold change (Tubastatin A) | log2 fold change [1] | log2 fold change (defactinib) | log2 fold change [2] | log2 fold change (encorafenib) | log2 fold change [3] | log2 fold change (alisertib) | log2 fold change [4] | log2 fold change (gefitinib)
NAA35 (UniProt Q5VZE5) | 0.018 | -0.056 | -0.007 | 0.034 | 0 | 0.01 | -0.001 | -0.026 | -0.006 | -0.008
MTHFD1, A0A384N5Y3 | 0.036 | -0.076 | -0.01 | 0.03 | 0.002 | -0.016 | 0.145 | -0.007 | -0.012 | -0.025
NDC1 (UniProt Q9BTX1) | -0.131 | -0.046 | -0.001 | -0.058 | -0.044 | 0.03 | -0.297 (active) | 0.011 | 0.047 | -0.031
NELFA (UniProt Q9H3P2) | 0.036 | -0.139 | 0.022 | 0.056 | 0.051 | 0 | 0.025 | 0.006 | -0.006 | -0.015
NFATC2IP (UniProt Q8NCF5) | -0.015 | 0.002 | 0.052 | 0 | 0.002 | 0.003 | -0.208 (active) | -0.009 | -0.001 | 0.023
NCAPG (UniProt Q9BPX3) | 0.003 | -0.113 | 0.011 | 0.024 | 0.01 | -0.01 | 0.094 | 0.007 | -0.01 | 0.003
NGLY1 (UniProt Q96IV0) | -0.041 | -0.089 | -0.013 | 0.022 | 0 | -0.009 | 0.111 | 0.002 | 0.001 | -0.044
NUP133 (UniProt Q8WUM0) | -0.08 | -0.111 | -0.007 | 0.035 | -0.028 | 0.039 | 0.002 | -0.009 | 0.011 | -0.003
PAIP2 (UniProt Q9BPZ3) | 0.009 | 0.045 | -0.03 | -0.056 | 0.037 | -0.092 | 0.071 | -0.038 | -0.049 | -0.019
NCAPG2 (UniProt Q86XI2) | -0.014 | -0.217 | -0.008 | 0.023 | 0.04 | 0.002 | -0.018 | 0.004 | -0.01 | 0.038
N4BP2 (UniProt Q86UW6) | 0.063 | -0.17 | 0.052 | 0.021 | -0.004 | 0.06 | 0.003 | 0.016 | 0 | -0.005
NFATC2 (UniProt Q13469) | -0.12 | -0.118 | 0.021 | -0.028 | 0.06 | 0.004 | 0.1 | -0.047 | -0.007 | -0.025
MSH3 (UniProt P20585) | 0.021 | -0.004 | 0.008 | 0.023 | 0.057 | 0.02 | -0.013 | -0.027 | 0.006 | -0.012
OTC (UniProt P00480) | -1.18 (active) | 0.148 | -0.134 | -0.188 | -0.152 | -0.047 | -0.018 | 0.218 | -0.023 | 0.184
NIFK (UniProt Q9BYG3) | 0.009 | -0.023 | -0.023 | 0 | 0.095 | 0.039 | -0.003 | -0.073 | -0.014 | 0.01
MVB12A (UniProt Q96EY5) | -0.019 | -0.221 | -0.009 | 0.056 | 0.037 | -0.015 | -0.012 | -0.011 | -0.035 | -0.055
